Data from PubChem BioAssay (NCI).
About 79,000 compounds went through this panel and 15% of them were active in at least one assay; those are over-represented in the sample as a whole. Calls of active or inactive are those of the source. Rule as the data show it: active = growth inhibition above about 70%; inactive = the rest.

Tests used:
[1] = NCI Yeast Anticancer Drug Screen. Data for the rad52 strain (AID 147);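 also: 0% = growth of vehicle-treated control cultures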; conditions: S. cerevisiae rad52 mutant growth inhibition, stronger effect = higher value
Method in brief: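 Genetically altered yeast (DNA damage repair defect) treated with compound; inhibition calculated relative to vehicle.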

[2] = NCI Yeast Anticancer Drug Screen. Data for the wt1 strain (AID 149);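 also: 0% = growth of vehicle-treated wt1 cultures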; conditions: S. cerevisiae wt1 strain (SPY 50644) growth inhibition, stronger effect = higher value
Method in brief: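 Each compound is tested on wt1 yeast and the loss of growth versus vehicle gives the inhibition value.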

[3] = NCI Yeast Anticancer Drug Screen. Data for the rad50EPP+ strain (AID 151);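 also: 0% = growth of vehicle-treated control cultures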; conditions: S. cerevisiae rad50 mutant strain, stronger effect = higher value
Method in brief: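 Strain rad50EPP+; compound exposure; % growth inhibition vs vehicle.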

[4] = NCI Yeast Anticancer Drug Screen. Data for the mgt1 strain (AID 153); conditions: S. cerevisiae mgt1 mutant growth inhibition, stronger effect = higher value
Method in brief: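 Read-out: yeast growth inhibition vs vehicle control. Strain mgt1, drawn from a panel altered in DNA damage repair or cell cycle control.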

[5] = NCI Yeast Anticancer Drug Screen. Data for the rad50 strain (AID 155);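 also: 0% = growth of vehicle-only cultures of the same strain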; conditions: S. cerevisiae rad50 strain growth inhibition, stronger effect = higher value
Method in brief: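 Vehicle-treated cultures provide the reference for the growth inhibition reported for compound-exposed, repair-deficient yeast.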

[6] = NCI Yeast Anticancer Drug Screen. Data for the mec2-1 strain (AID 157); conditions: S. cerevisiae mec2-1 strain, stronger effect = higher value
Method in brief: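 Cells of the genetically defined mec2-1 yeast strain are incubated with test compound. Inhibition of growth is calculated against vehicle-treated controls.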

[7] = NCI Yeast Anticancer Drug Screen. Data for the rad14 strain (AID 159);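 also: 0% = growth of vehicle-treated control cultures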; conditions: S. cerevisiae rad14 strain growth inhibition, stronger effect = higher value
Method in brief: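 Inhibition of growth is reported for a repair-deficient yeast mutant following compound treatment, calculated relative to cultures that received vehicle.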

[8] = NCI Yeast Anticancer Drug Screen. Data for the sgs1 mgt1 strain (AID 161);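 also: 0% = growth of cultures given vehicle only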; conditions: S. cerevisiae sgs1 mgt1 strain, stronger effect = higher value
Method in brief: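 Read-out: growth inhibition vs vehicle controls. Cells: mutant yeast strain deficient in DNA damage repair.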

[9] = NCI Yeast Anticancer Drug Screen. Data for the CLN2oe strain (AID 163);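 also: 0% = growth of vehicle-only control cultures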; conditions: S. cerevisiae CLN2oe strain, stronger effect = higher value
Method in brief: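 Strain altered in cell-cycle control, incubated with compound; growth compared to solvent-treated controls.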

[10] = NCI Yeast Anticancer Drug Screen. Data for the cln2 rad14 strain (AID 165);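 also: 0% = growth equal to vehicle treated cultures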; conditions: S. cerevisiae cln2 rad14 strain, stronger effect = higher value
Method in brief: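 The screen exposed genetically defined yeast (cln2 rad14) to test compounds and scored growth inhibition relative to vehicle-treated controls.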

[11] = NCI Yeast Anticancer Drug Screen. Data for the bub3 strain (AID 167); conditions: S. cerevisiae bub3 mutant strain, stronger effect = higher value
Method in brief: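 Mutant yeast screening strain plus compound; vehicle-treated cultures serve as the 0% inhibition reference.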

[12] = NCI Yeast Anticancer Drug Screen. Data for the mlh1 strain (AID 171);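 also: 0% = growth of vehicle-treated control cultures of the same strain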; conditions: S. cerevisiae mlh1 strain growth inhibition, stronger effect = higher value
Method in brief: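 Yeast screen: mutant strain plus compound, growth scored against vehicle control wells.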

[13] = NCI Yeast Anticancer Drug Screen. Data for the sgs1 strain (AID 173);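 also: 0% = growth of vehicle-only control cultures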; conditions: S. cerevisiae sgs1 mutant, stronger effect = higher value
Method in brief: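 Inhibition of yeast growth served as the measure. The mutant strain was treated with each compound, and growth was normalised to cultures receiving vehicle alone.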

[14] = NCI Yeast Anticancer Drug Screen. Data for the mlh1 rad18 strain (AID 175); conditions: S. cerevisiae mlh1 rad18 strain growth inhibition, stronger effect = higher value
Method in brief: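 Compound-treated yeast growth, normalised to vehicle controls. Strain bears defined DNA repair mutations.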

[15] = NCI Yeast Anticancer Drug Screen. Data for the rad18 strain (AID 177); conditions: S. cerevisiae rad18 mutant growth inhibition, stronger effect = higher value
Method in brief: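 Inhibition values reflect reduced yeast growth compared with vehicle-treated controls, using a strain engineered with a DNA damage repair defect.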

[16] = at 5.0 µM (retest, dose inferred, filed as 0.5)
[17] = at 50.0 µM (retest, dose inferred, filed as 5.0)

Measured: growth inhibition

CCC(C)(C)c1ccc(Oc2ccccc2)c(N)c1
inactive: [1]; at 1.2 µM -21% | [1]; at 3.7 µM -4% | [2]; at 1.2 µM -15% | [2]; at 3.7 µM -12% | [3]; at 1.2 µM 3% | [3]; at 3.7 µM 36% | [3]; at 11.0 µM 66% | [4]; at 1.2 µM -16% | [4]; at 3.7 µM -1% | [5]; at 1.2 µM -33% | [5]; at 3.7 µM -6% | [5]; [16] 42% | [5]; [17] 51% | [6]; at 1.2 µM -40% | [6]; at 3.7 µM -24% | [6]; [16] 44% | [6]; [17] 50% | [7]; at 1.2 µM -2% | [7]; at 3.7 µM 13% | [8]; [16] 2% | [9]; at 1.2 µM -22% | [9]; at 3.7 µM -2% | [10]; [16] 62% | [11]; at 1.2 µM -10% | [11]; at 3.7 µM -6% | [11]; [16] 36% | [12]; at 1.2 µM -30% | [12]; at 3.7 µM -18% | [13]; at 1.2 µM -17% | [13]; at 3.7 µM 6% | [14]; [16] 39% | [14]; [17] 45% | [15]; at 1.2 µM -31% | [15]; at 3.7 µM -7%
active: [1]; at 11.0 µM 96% | [1]; at 33.0 µM 99% | [1]; at 100.0 µM 98% | [2]; at 11.0 µM 97% | [2]; at 33.0 µM 99% | [2]; at 100.0 µM 98% | [3]; at 33.0 µM 84% | [3]; at 100.0 µM 90% | [4]; at 11.0 µM 96% | [4]; at 33.0 µM 99% | [4]; at 100.0 µM 99% | [5]; at 11.0 µM 94% | [5]; at 33.0 µM 98% | [5]; at 50.0 µM 90.5% | [5]; at 100.0 µM 99% | [6]; at 11.0 µM 96% | [6]; at 33.0 µM 99% | [6]; at 50.0 µM 93.2% | [6]; at 100.0 µM 99% | [7]; at 11.0 µM 97% | [7]; at 33.0 µM 99% | [7]; at 100.0 µM 99% | [8]; [17] 97% | [8]; at 50.0 µM 93.5% | [9]; at 11.0 µM 96% | [9]; at 33.0 µM 99% | [9]; at 100.0 µM 97% | [10]; [17] 99% | [10]; at 50.0 µM 92.3% | [11]; at 11.0 µM 95% | [11]; at 33.0 µM 99% | [11]; [17] 99% | [11]; at 50.0 µM 92.3% | [11]; at 100.0 µM 98% | [12]; at 11.0 µM 95% | [12]; at 33.0 µM 98% | [12]; at 100.0 µM 98% | [13]; at 11.0 µM 94% | [13]; at 33.0 µM 99% | [13]; at 100.0 µM 98% | [14]; at 50.0 µM 91.2% | [15]; at 11.0 µM 94% | [15]; at 33.0 µM 99% | [15]; at 100.0 µM 97%

Nc1ccc2cc(Br)ccc2c1Br
active: [6]; at 50.0 µM 90.2% | [11]; at 50.0 µM 88.5% | [14]; at 50.0 µM 91.2%
inactive: [1]; at 1.2 µM -6% | [1]; at 3.7 µM 1% | [1]; at 11.0 µM 1% | [1]; at 33.0 µM 3% | [1]; at 100.0 µM 52% | [2]; at 1.2 µM -2% | [2]; at 3.7 µM -3% | [2]; at 11.0 µM -3% | [2]; at 33.0 µM -5% | [2]; at 100.0 µM -1% | [3]; at 1.2 µM 1% | [3]; at 3.7 µM 7% | [3]; at 11.0 µM 23% | [3]; at 33.0 µM 19% | [3]; at 100.0 µM 49% | [4]; at 1.2 µM -4% | [4]; at 3.7 µM -1% | [4]; at 11.0 µM -1% | [4]; at 33.0 µM -1% | [4]; at 100.0 µM 4% | [5]; at 1.2 µM -2% | [5]; at 3.7 µM 1% | [5]; [16] 13% | [5]; at 11.0 µM 8% | [5]; at 33.0 µM 2% | [5]; [17] 27% | [5]; at 50.0 µM 4.6% | [5]; at 100.0 µM 26% | [6]; at 1.2 µM 0% | [6]; at 3.7 µM -1% | [6]; [16] -5% | [6]; at 11.0 µM -2% | [6]; at 33.0 µM -2% | [6]; [17] 1% | [6]; at 100.0 µM 1% | [7]; at 1.2 µM -6% | [7]; at 3.7 µM 0% | [7]; at 11.0 µM 7% | [7]; at 33.0 µM 5% | [7]; at 100.0 µM 26% | [8]; [16] 15% | [8]; [17] 14% | [8]; at 50.0 µM 18% | [9]; at 1.2 µM -2% | [9]; at 3.7 µM -2% | [9]; at 11.0 µM -3% | [9]; at 33.0 µM -5% | [9]; at 100.0 µM 2% | [10]; [16] 3% | [10]; [17] 9% | [10]; at 50.0 µM -23% | [11]; at 1.2 µM 3% | [11]; at 3.7 µM 3% | [11]; [16] 22% | [11]; at 11.0 µM 1% | [11]; at 33.0 µM 4% | [11]; [17] 47% | [11]; at 100.0 µM 6% | [12]; at 1.2 µM -2% | [12]; at 3.7 µM 1% | [12]; at 11.0 µM 3% | [12]; at 33.0 µM 1% | [12]; at 100.0 µM 20% | [13]; at 1.2 µM -24% | [13]; at 3.7 µM -22% | [13]; at 11.0 µM -17% | [13]; at 33.0 µM -9% | [13]; at 100.0 µM 30% | [14]; [16] 28% | [14]; [17] 57%
